From PubChem BioAssay (EPA / NIEHS)
Inconclusive results are not listed. Active and inactive are the calls of the source. The calls were made as follows, unless noted: active = hit-call score of the fitted dose curve at least 0.9, where 1 is the maximum; inactive = score below 0.9.

Experiments:
[1] = ATG_TAL_CIS: Attagene CIS-FACTORIAL HepG2 Assay for human TAL Basal Promoter (AID 2282966); settings: HepG2 Attagene cis-factorial TAL promoter reporter; actives raise or lower the signal;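 also: background control endpoint measuring basal TAL promoter reporter mRNA not a specific factor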
How it was run: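 Endogenous transcription-factor activity is sensed in HepG2 cells through transfected cis-promoter reporter constructs. After 24 h dosing, reporter transcripts are quantified by RT-PCR and capillary electrophoresis. Gain or loss of signal is fitted relative to DMSO.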

[2] = ATG_TGFb_CIS: Attagene CIS-FACTORIAL HepG2 Assay for human Transforming Growth Factor (TGF) (AID 2282967); settings: HepG2 Attagene CIS TGFb reporter, mRNA transcription; actives raise or lower the signal
How it was run: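 Bidirectional fitting relative to DMSO gave the endpoint. Underlying data: reporter mRNA from HepG2 cells carrying transiently transfected cis-regulated reporter constructs, harvested 24 h after dosing and analyzed by RT-PCR and capillary electrophoresis.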

[3] = ATG_VDRE_CIS: Attagene CIS-FACTORIAL HepG2 Assay for human Vitamin D Receptor Element (VDRE) (AID 2282968); settings: HepG2 VDRE cis-reporter transcription, actives raise or lower the signal
How it was run: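 Transient MRTU transfection of HepG2, 24 h compound exposure. Readout: reporter transcripts via RT-PCR and capillary electrophoresis, fluorescence. Bidirectional fit vs DMSO.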

[4] = molecular target: Nuclear receptor subfamily 1 group I member 3 (Homo sapiens) (UniProt Q14994); test: ATG_CAR_TRANS: Attagene TRANS-FACTORIAL HepG2 Assay for human Constitutive Androstane Receptor (CAR) (AID 2282969; active = hit-call score of the fitted dose curve at least 0.9, where 1 is the maximum;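 also: activators raise reporter mRNA above DMSO so AC50 marks induction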); settings: HepG2 Attagene TRANS-FACTORIAL CAR reporter
Chain of Nuclear receptor subfamily 1 group I member 3 (Homo sapiens) (Q14994 whole entry, looked up, the tested form may be a part): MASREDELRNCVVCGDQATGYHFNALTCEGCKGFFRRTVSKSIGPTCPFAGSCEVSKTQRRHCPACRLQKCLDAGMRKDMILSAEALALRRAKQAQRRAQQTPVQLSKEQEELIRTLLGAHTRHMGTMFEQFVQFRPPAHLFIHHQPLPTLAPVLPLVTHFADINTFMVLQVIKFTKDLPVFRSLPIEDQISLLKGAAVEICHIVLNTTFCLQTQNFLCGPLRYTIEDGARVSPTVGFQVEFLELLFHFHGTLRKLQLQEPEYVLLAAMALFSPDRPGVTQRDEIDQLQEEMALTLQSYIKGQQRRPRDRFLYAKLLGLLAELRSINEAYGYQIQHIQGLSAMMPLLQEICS
How it was run: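 Transiently transfected HepG2, multiplex TRANS reporters (CAR-Gal4 chimera driving GAL4-UAS reporter). 24 h dosing. Readout: reporter transcript by RT-PCR + capillary electrophoresis, fluorescence intensity; positive direction vs DMSO.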

[5] = molecular target: Estrogen receptor (Homo sapiens) (UniProt P03372); test: ATG_ERa_TRANS: Attagene TRANS-FACTORIAL HepG2 Assay for human Estrogen Receptor alpha (ERa) (AID 2282970; active = hit-call score of the fitted dose curve at least 0.9, where 1 is the maximum); settings: HepG2 Attagene TRANS ERa GAL4 reporter, mRNA
Chain of Estrogen receptor (Homo sapiens) (P03372 whole entry, looked up, the tested form may be a part): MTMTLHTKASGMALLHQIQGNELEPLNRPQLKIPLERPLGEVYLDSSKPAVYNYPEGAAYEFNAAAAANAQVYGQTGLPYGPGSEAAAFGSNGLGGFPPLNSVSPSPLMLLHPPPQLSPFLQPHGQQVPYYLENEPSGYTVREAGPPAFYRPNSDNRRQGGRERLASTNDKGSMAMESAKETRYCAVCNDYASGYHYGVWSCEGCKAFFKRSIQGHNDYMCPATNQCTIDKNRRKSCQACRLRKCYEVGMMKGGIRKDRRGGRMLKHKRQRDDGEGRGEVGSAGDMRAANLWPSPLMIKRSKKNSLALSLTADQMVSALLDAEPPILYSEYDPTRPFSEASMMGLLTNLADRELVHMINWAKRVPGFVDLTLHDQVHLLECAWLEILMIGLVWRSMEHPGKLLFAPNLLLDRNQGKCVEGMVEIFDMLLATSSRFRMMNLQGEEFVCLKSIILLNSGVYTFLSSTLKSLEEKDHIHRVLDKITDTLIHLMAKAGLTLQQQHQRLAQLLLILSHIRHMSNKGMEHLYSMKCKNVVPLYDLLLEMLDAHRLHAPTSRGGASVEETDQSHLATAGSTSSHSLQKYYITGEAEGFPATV
How it was run: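 Transfected HepG2 cells carrying GAL4-UAS-driven reporter units were dosed for 24 hours. Total RNA was reverse-transcribed, reporter sequences PCR-amplified, FAM-labelled, HpaI-digested and resolved by capillary electrophoresis. Increases over DMSO control defined activity.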

[6] = molecular target: X-box-binding protein 1 (Homo sapiens) (UniProt P17861); test: ATG_Xbp1_CIS: Attagene CIS-FACTORIAL HepG2 Assay for human X-box Binding Protein 1 (XBP1) (AID 2282972); settings: HepG2 XBP1 cis-element reporter, Attagene multiplex; actives raise or lower the signal
Chain of X-box-binding protein 1 (Homo sapiens) (P17861 whole entry, looked up): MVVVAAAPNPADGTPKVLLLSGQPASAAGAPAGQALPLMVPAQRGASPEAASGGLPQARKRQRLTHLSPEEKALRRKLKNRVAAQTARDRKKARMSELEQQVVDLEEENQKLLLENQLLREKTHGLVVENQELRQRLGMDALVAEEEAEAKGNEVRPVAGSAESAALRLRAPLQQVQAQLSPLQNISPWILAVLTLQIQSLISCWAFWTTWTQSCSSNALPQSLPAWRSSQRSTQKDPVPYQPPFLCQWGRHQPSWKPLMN
How it was run: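 Changes in reporter transcript abundance, read by RT-PCR and capillary electrophoresis, reflect endogenous transcription factor activity. Transfected HepG2 cells received compound for 24 hours; DMSO defined baseline for bidirectional analysis.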

[7] = ATG_M_19_TRANS: Attagene TRANS-FACTORIAL HepG2 Assay for M19 Transcription Factor (Internal Marker) (AID 2282974; active = hit-call score of the fitted dose curve at least 0.9, where 1 is the maximum); settings: HepG2 Attagene TRANS-FACTORIAL M19 internal marker reporter
How it was run: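 Background-control readout: after 24 h chemical exposure of transfected HepG2 carrying GAL4-driven reporter units, RNA was reverse-transcribed, amplified, fluorescently labeled and sized by capillary electrophoresis; gain-of-signal fit against DMSO.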

[8] = ATG_GAL4_TRANS: Attagene TRANS-FACTORIAL HepG2 Assay for GAL4 (Internal Marker) (AID 2282976; active = hit-call score of the fitted dose curve at least 0.9, where 1 is the maximum); settings: HepG2 Attagene TRANS GAL4 internal marker reporter
How it was run: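 Fluorescence from capillary electrophoresis of labelled RT-PCR products quantifies reporter mRNA induction after 24 h dosing of HepG2 cells carrying transfected GAL4-UAS reporter transcription units. Vehicle DMSO serves as baseline.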

[9] = molecular target: Steroid hormone receptor ERR1 (Homo sapiens) (UniProt P11474); test: ATG_ERRa_TRANS: Attagene TRANS-FACTORIAL HepG2 Assay for human Estrogen-Related Receptor alpha (ERRa) (AID 2282971; active = hit-call score of the fitted dose curve at least 0.9, where 1 is the maximum); settings: HepG2 Attagene TRANS reporter, ERRa transactivation
Chain of Steroid hormone receptor ERR1 (Homo sapiens) (P11474 whole entry, looked up, the tested form may be a part): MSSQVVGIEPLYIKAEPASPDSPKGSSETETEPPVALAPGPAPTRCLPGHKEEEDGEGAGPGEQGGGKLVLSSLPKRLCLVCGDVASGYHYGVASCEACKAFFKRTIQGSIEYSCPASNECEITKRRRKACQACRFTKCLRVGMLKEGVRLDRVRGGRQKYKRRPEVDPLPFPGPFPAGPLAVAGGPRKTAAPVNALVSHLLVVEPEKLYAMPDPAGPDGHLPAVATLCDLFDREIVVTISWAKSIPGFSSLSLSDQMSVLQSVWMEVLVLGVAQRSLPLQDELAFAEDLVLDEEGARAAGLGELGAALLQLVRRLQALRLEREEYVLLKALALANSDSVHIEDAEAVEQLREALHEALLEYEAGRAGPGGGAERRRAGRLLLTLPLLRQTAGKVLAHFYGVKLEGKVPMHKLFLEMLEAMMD
How it was run: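 HepG2 cells were transiently transfected with multiple GAL4-UAS reporter units, then dosed with compound for 24 h. Total RNA was reverse-transcribed, reporter cDNA PCR-amplified and fluorescently labelled, and fragments resolved by capillary electrophoresis; induction was compared with DMSO.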

[10] = molecular target: Estrogen-related receptor gamma (Homo sapiens) (UniProt P62508); test: ATG_ERRg_TRANS: Attagene TRANS-FACTORIAL HepG2 Assay for human Estrogen-Related Receptor gamma (ERRg) (AID 2282977; active = hit-call score of the fitted dose curve at least 0.9, where 1 is the maximum;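 also: hits increase reporter signal over DMSO so potencies reflect activators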); settings: HepG2 Attagene TRANS reporter, ERRg transactivation
Chain of Estrogen-related receptor gamma (Homo sapiens) (P62508 whole entry, looked up, the tested form may be a part): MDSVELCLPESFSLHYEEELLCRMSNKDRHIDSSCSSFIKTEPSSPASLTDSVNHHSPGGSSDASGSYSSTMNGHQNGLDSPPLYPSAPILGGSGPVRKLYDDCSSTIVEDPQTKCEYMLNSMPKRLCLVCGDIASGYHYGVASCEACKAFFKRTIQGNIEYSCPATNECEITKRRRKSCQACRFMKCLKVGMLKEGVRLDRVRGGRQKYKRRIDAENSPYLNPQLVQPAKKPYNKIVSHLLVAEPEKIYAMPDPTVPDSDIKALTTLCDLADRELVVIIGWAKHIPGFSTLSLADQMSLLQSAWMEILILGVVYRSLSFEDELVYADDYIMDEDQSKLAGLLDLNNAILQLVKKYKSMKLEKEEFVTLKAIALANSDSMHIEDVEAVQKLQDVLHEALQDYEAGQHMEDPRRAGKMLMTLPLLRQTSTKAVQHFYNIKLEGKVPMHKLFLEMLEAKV
How it was run: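 Readout: fluorescent reporter-mRNA fragments resolved by capillary electrophoresis after RT-PCR and HpaI cut. Cells: transiently transfected HepG2 carrying GAL4-UAS reporters driven by exogenous NR-Gal4 chimeras, dosed 24 h. Activity fitted upward relative to DMSO baseline.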

Measured: AC50

O=C1C(N(CO)C(=O)NCO)N(CO)C(=O)N1CO (stereo not given)
not listed: [9] | [10]
inactive: all other assays above

FC(F)(F)C(=NOCC1OCCO1)c1ccc(Cl)cc1
not listed: [8] | [9] | [10]
inactive: all other assays above

ON(Cc1ccccc1)Cc1ccccc1
not listed: [8] | [9] | [10]
inactive: all other assays above

[Cl][In]([Cl])[Cl]
not listed: [7] | [8]
inactive: all other assays above

Cc1cc(C)c(C)c(O)c1
not listed: [9] | [10]
inactive: all other assays above

O=C(O)CCCC[C@@H]1SC[C@@H]2NC(=O)N[C@@H]21
not listed: [8] | [9]
inactive: all other assays above

C=CC(C)(CCC=C(C)C)OC(=O)CC(C)C (stereo not given)
not listed: [8] | [9] | [10]
inactive: all other assays above

CN1C(=O)N(C)C(O)C1O (stereo not given)
not listed: [9] | [10]
inactive: all other assays above

CCOC(=O)N1CCC(=C2c3ccc(Cl)cc3CCc3cccnc32)CC1
active: [1] 8.84 µM | [3] 1.37 µM
not listed: [6] | [10]
inactive: all other assays above

CC(=O)Oc1ccc(C(C)=O)cc1
inactive: [1] | [2] | [3] | [4] | [5] | [6]

CCc1ccc2c(c1)C(=O)c1ccccc1C2=O
inactive: [1] | [2] | [4] | [6]
active: [3] 11.6 µM | [5] 4.61 µM

Nc1ccc2cc3ccccc3cc2c1
active: [5] 6.94 µM
not listed: [7] | [9] | [10]
inactive: all other assays above

CC(C)(C)c1ccc(OC(=O)c2ccccc2O)cc1
inactive: [1] | [2] | [3] | [4] | [6]
active: [5] 6.14 µM

Nc1ncn([C@@H]2O[C@H](CO)[C@@H](O)[C@H]2O)c(=O)n1
not listed: [8] | [9]
inactive: all other assays above

CC(C)(C)c1ccc(N)cc1
not listed: [6]
inactive: all other assays above

CCCCCCCOC(=O)CCC
not listed: [7] | [9] | [10]
inactive: all other assays above

[Cl][Bi]([Cl])([c]1ccccc1)([c]1ccccc1)[c]1ccccc1
active: [5] 2.74 µM | [6] 6.04 µM
inactive: [1] | [2] | [3] | [4] | [7]

CC1OC1C1CCC2(C)OC2C1 (stereo not given)
not listed: [9] | [10]
inactive: all other assays above

CC(C)(C)C(=O)C=Cc1ccc(Cl)cc1
inactive: [2] | [7] | [10]
active: [1] 100 µM | [3] 26.3 µM | [4] 24.8 µM | [5] 26.1 µM | [6] 66.4 µM

Cc1ccc(C(C)c2ccc(C)c(C)c2)cc1C
active: [1] 123 µM
not listed: [8] | [9] | [10]
inactive: all other assays above

Nc1nc2ccccc2[nH]1
inactive: [1] | [2] | [3] | [4] | [5] | [6]

CCN(Cc1cccc(S(=O)(=O)O)c1)c1ccc(C(=C2C=CC(=[N+](CC)Cc3cccc(S(=O)(=O)[O-])c3)C=C2)c2ccccc2)cc1
active: [2] 37.4 µM
not listed: [7] | [9] | [10]
inactive: all other assays above

CC(C)C1=CC2=CC[C@@H]3[C@](C)(CCC[C@@]3(C)C(=O)O)[C@H]2CC1
inactive: [4] | [6]
active: [1] 52.1 µM | [2] 0.551 µM | [3] 4.54 µM | [5] 31.9 µM

C(=CC=Nc1ccccc1)C=CNc1ccccc1
not listed: [9] | [10]
inactive: all other assays above

CCC(C)OC(=O)c1ccc(O)cc1 (stereo not given)
inactive: [1] | [2] | [4] | [9] | [10]
active: [3] 62.7 µM | [5] 0.75 µM

OC1OCCOC1O (stereo not given)
not listed: [7] | [9] | [10]
inactive: all other assays above

COC(=O)c1cc(Cl)ccc1[N+](=O)[O-]
inactive: [1] | [2] | [3] | [4] | [5] | [6]
